rCAG binder = binds r(CAG) RNA repeats | AID 651821 | inhibition, % at 3 µM | actives 1.3% (n = 370,000) | r(CAG) RNA repeat, TO-PRO-1 dye displacement fluorescence;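 active = inhibition above the plate cutoff, the mean of all test compounds on that plate plus 3 SD, cut at about 35% in these data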;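 also: higher means more dye released from RNA so lower well fluorescence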
DSG3 Ab inh = inhibitors of pemphigus antibody binding to human desmoglein-3; P32926; DSG3-coupled beads, scFv-anti-DSG3-GFP binding, flow cytometry; stronger effect = lower value; binding (percent of control), % at 10 µM; actives 0.48% (n = 310,000); AID 588358;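 active = binding more than 3 SD below its plate's average and above zero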;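 also: hits lower antibody fragment binding to DSG3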
bovine MsrA act = bovine methionine sulfoxide reductase A activation | purified bovine MsrA, absorbance read-out | activation, % at 10.6 µM | actives 0.3% (n = 360,000) | AID 602163; in the data active = activation above about 7.5%
DAGLB inh = diacylglycerol lipase beta (human) inhibition. actives 0.059% (n = 340,000). inhibition, % at 5.17 µM. HEK293T DAGLB membrane lysate, EnzChek fluorogenic substrate. Q8NCG7; in the data active = inhibition above about 34%
MsrA inh = bovine MsrA inhibition; inhibition, % at 15.5 µM; actives 0.75% (n = 360,000); purified bovine MsrA, absorbance read-out; in the data active = inhibition above about 4.5%
NadD block = inhibitors of Staphylococcus aureus NadD; purified NadD enzyme, colorimetric absorbance read-out; inhibition, % at 20 µM; actives 0.78% (n = 360,000); AID 602399; in the data active = inhibition above about 26%
MsrA activ conf = bovine methionine sulfoxide reductase A activation confirmed; shares compounds with bovine MsrA act; purified bovine MsrA, absorbance read-out; activation, % at 10.6 µM; actives 12% (n = 1,000); AID 602270; in the data active = activation above about 4%;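 also: enzyme coupled to thioredoxin and thioredoxin reductase with NADPH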
Numbers stand for hits; . = inactive; / = not tested or not shown. Compounds with a hit are over-represented: about 3.2% of the library has one in this group of screens.

SMILES | rCAG binder | DSG3 Ab inh | bovine MsrA act | DAGLB inh | MsrA inh | NadD block | MsrA activ conf
O=C(COc1ccc2cc(Br)ccc2c1)N1CCOCC1 | . | . | 13 | . | . | . | .
COc1cc(NC(=O)C2CCCN(S(=O)(=O)c3ccccc3)C2)cc(OC)c1 (stereo not drawn) | . | / | / | / | / | / | /
COc1cc(/C=C2/C(=N)N3N=C(C)SC3=NC2=O)ccc1OS(=O)(=O)c1ccc(C)cc1 | . | / | . | . | . | . | /
COC(=O)C1CN(Cc2cn(Cc3ccc(F)cc3)nn2)CCS(=O)(=O)N1Cc1ccc(F)cc1 (stereo not drawn) | . | / | / | / | / | / | /
CCCSc1nc(O)c(C2OC(=O)c3c2ccc(OC)c3OC)c(=O)n1C (stereo not drawn) | . | . | . | . | . | . | /
COC1=CC(=O)c2c(ccc3ncnc(N)c23)C1=O | . | . | 35 | . | . | . | 30
COc1cccc(-c2cc(C(F)(F)F)n3nc(N)nc3n2)c1 | . | . | 14 | . | . | . | .
CC1CCCC(NC(=O)COC(=O)c2ccc([N+](=O)[O-])s2)C1C (stereo not drawn) | . | . | 20.9 | . | . | . | 5.4
O=C(Nc1ccccc1Cl)c1cccs1 | . | . | . | . | . | . | /
CN1CCCCC(NC(=O)CCCl)C1=O (stereo not drawn) | . | / | / | / | . | / | /
Cc1cccc(N2CCN(C3=NC(=O)C(=C4CCCCC4)S3)CC2)c1 | . | / | 8.0 | . | . | . | .
COc1cc(/C=C2/C(=N)N3C=CSC3=NC2=O)ccc1OCCCOc1c(C)cccc1C | . | . | . | . | . | . | /
CC(C)CNC(=O)CC1Oc2ccccc2NC1=O (stereo not drawn) | . | / | / | / | / | / | /
Clc1cccc(-c2nc3ccc(Cl)cn3c2Cc2ccsc2)c1 | / | / | . | / | / | . | /
O=NN(C(=O)NCc1cccnc1)C1CCCCC1 | . | / | . | / | . | . | /
COC(=O)c1ccccc1S(=O)(=O)N1CCC(C(=O)NC2CCCCC2)CC1 | . | . | 11.4 | . | . | . | .
O=C(CC1CCCCC1)Nc1ccc(-c2ccc3nncn3n2)cc1 | . | . | 7.7 | . | . | . | .
Fc1ccc(-c2nc3ccc(Br)cn3c2Cc2cccc(Cl)c2)cc1 | . | / | 8.2 | / | . | . | .
Cc1ccc([N+](=O)[O-])cc1NC(=S)NC(=O)C(C)(C)C | . | . | . | . | . | . | /
Cn1cnc([N+](=O)[O-])c1Oc1cccc2ccccc12 | . | . | . | . | . | . | /
COc1ccc(NS(=O)(=O)c2cc(C)ccc2NC(=O)c2cc(C)oc2C)cc1 | . | . | 9.3 | . | . | . | .
Nc1ncnc2c1ncn2[C@@H]1O[C@H](CNCc2ccc(OCc3ccccc3)cc2)[C@@H](O)[C@H]1O | . | . | 7.7 | . | . | . | 4.3
COc1ccccc1C(=O)NC1CCCCN(Cc2cccc(Cl)c2)C1=O (stereo not drawn) | . | / | / | / | / | / | /
C[C@@H]1COc2cc(Br)ccc2S(=O)(=O)N1Cc1cn(CC2CCCCC2)nn1 | . | / | / | / | / | / | /
COCc1cc(=O)[nH]c(=S)[nH]1 | . | . | 9.9 | . | . | . | 5.0
SMILES | rCAG binder | DSG3 Ab inh | bovine MsrA act | DAGLB inh | MsrA inh | NadD block | MsrA activ conf
O=S1(=O)c2c(cccc2N2CC[C@@H](O)C2)O[C@@H]2CCN1C2 | . | / | / | / | / | / | /
CCN1CCN(C2=C(NS(=O)(=O)c3ccc(Br)cc3)C(=O)c3ccccc3C2=O)CC1 | . | . | 8.2 | . | . | . | .
CCCOC(=O)c1c(NC(=O)C2C3C=CC(C3)C2C(=O)O)sc2c1CCC(C)C2 (stereo not drawn) | . | . | . | . | . | . | /
CC(=O)Nc1ccc(S(=O)(=O)N2c3ccccc3NC(=O)CC2C)c(Cl)c1 (stereo not drawn) | . | . | 12 | / | . | . | .
CCC(C)Sc1nc2ccccc2c(=O)[nH]1 (stereo not drawn) | . | . | 15 | . | . | . | .
CN(Cc1ccccc1)C(=O)c1cccc(NC(=O)C2CCCN(C(=O)OC(C)(C)C)C2)c1 (stereo not drawn) | . | . | 7.7 | . | . | . | .
C=CCNC(=O)c1ccccc1NC(=O)c1ccccc1C | . | . | 8.6 | . | . | . | .

Source: PubChem BioAssay
